# Screening results deposited in PubChem BioAssay by SRMLSC.
# MK inhibit: blocks S. pneumoniae mevalonate kinase. purified MK, PK/LDH-coupled NADH absorbance 340 nm. inhibition, % at 10 µM. actives 0.48% (n = 65,000);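 active means ranked among the strongest by inhibition in the single 10 µM screen, a fixed top-ranked set picked for dose follow-up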
# NADH enzymes: blocks coupling enzymes of NAD/NADH assays; actives 0.02% (n = 65,000); IC50, µM (series often up to 10 µM), inactives show at the highest dose inhibition; AID 774; coupled PK/LDH NADH assays, four targets;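 active means single-dose screening hits from any of four coupled enzyme assays that gave an IC50 when retested across doses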;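 further: the DPM-DC format reads NADH fluorescence rather than 340 nm absorbance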
# A340 absorber: absorbance at 340 nm; compound absorbance at 340 nm, fold over control; fold change at 10 µM; 65,000 tested, under 10 active; AID 708;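 active means at 10 µM dose, initial 340 nm absorbance at least 2 fold that of control wells; inactive means change under 2 fold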;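 further: initial absorbance extrapolated from kinetic A340 decline of NADH oxidation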
# DPM-DC inhibit: blocks S. pneumoniae diphosphomevalonate decarboxylase. purified DPM-DC, PK/LDH coupled NADH fluorescence. actives 0.49% (n = 65,000). calls only at 10 µM;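 active means the 320 compounds with the highest percent inhibition in the single-dose primary screen, excluding strongly autofluorescent ones, cut at about 32% in these data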;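 further: kinetic rate of NADH fluorescence loss reporting ADP formed by the decarboxylase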
# Fluor 339 460: intrinsic fluorescence of library compounds, ex339/em460 – biochemical, MLSMR library, data from DPM-DC assay, artefact control, profiling panel; compound autofluorescence, ex339/em460 nm, NADH buffer; hits give high values; 1 = no-compound wells, NADH background; fluorescence fold increase at 10 µM; actives 5.5% (n = 65,000);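 active means at 10 µM, mean starting fluorescence two-fold or more over control wells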;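 further: signal is the first read of a kinetic run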
# Spn PMK inh: S. pneumoniae PMK inhibition | actives 0.49% (n = 65,000) | AID 539 | inhibition, % at 10 µM | purified PMK, PK/LDH-coupled NADH absorbance 340 nm;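 active means top-ranked compounds by inhibition in the single 10 µM screen, taking a fixed number of the strongest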;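 further: 0% = full reaction with DMSO carrier and 100% = background rate without enzyme reaction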
# Numbers without * were called inactive; i = inactive; · = no result shown; + = active, no number; [ ] = remark or other dose. A selection: hits, their analogues and other compounds. The true share with any hit is near 6.3%.
SMILES,MK inhibit,NADH enzymes,A340 absorber,DPM-DC inhibit,Fluor 339 460,Spn PMK inh
CC1(C)Cc2ccccc2-c2nnc(-c3ccccn3)n21,6,6%,0.98,i,1.1,12
C=CCSC1=C(C#N)C(c2cccc(OC)c2)CC(=O)N1 (configuration not stated),15,7%,1,i,1.1,6
CCC(=O)N(Cc1cc2cc(OC)ccc2[nH]c1=O)c1cc(C)ccc1C,7,20%,1,+,2.4*,20
Cc1cccc(NC(=O)c2sc3nc(-c4ccc(F)cc4)cn3c2C)n1,8,11%,1.1,·,4.5*,14
COc1cccc(CNC(=O)C2CCCN(S(=O)(=O)c3cnc[nH]3)C2)c1 (configuration not stated),3,2%,1,i,1.1,2
COC(=O)c1ccc(-c2cc(C(=O)O)c3cc4c(cc3n2)OCCO4)cc1,3,9%,1.2,·,4.9*,15
COc1ccc(NC(=O)c2oc3cc(C)c(C)cc3c2C)c(OC)c1,4,4%,1.1,·,3.8*,4
COc1ccccc1N1C(=O)N(C(C)=O)C2C1Nc1ccccc1N2C (configuration not stated),1,1%,1,i,1.2,1
CN1C(=O)C2(N=c3ccccc3=N2)c2ccccc21,2,3%,1.1,·,2.1*,4
Cc1cc(N2CCOCC2)c2c(N)c(Br)cc(C)c2n1,3,16%,1.1,+,0.68,9
CC(=O)c1c(C)oc(C)c1CSCc1ccc(C(=O)O)o1,11,10%,1,i,1.1,11
O=C(Nc1ccc2oc(-c3ccccc3)nc2c1)c1cccnc1,12,8%,1,i,1.3,11
Cc1ccc2[nH]c3c(c2c1)CN(C(=O)CN1CCN(c2ccccc2F)CC1)CC3,5,2%,1,i,1.1,0
Cc1cccn2c(=O)c3cc(C#N)c(=NC(=O)c4ccccc4)n(Cc4ccco4)c3nc12,3,7%,1.1,·,2.3*,11
COc1ccc(-c2nnc(-c3cccs3)o2)cc1OC,10,3%,1,·,2.5*,0
Cc1ccc2nc(-c3ccccc3Cl)cc(C(=O)Nc3cc(C)on3)c2c1,1,1%,1.1,i,1.2,3
COc1ccc(CN2CCN(c3ccccn3)CC2)c(OC)c1,36,20%,1,i,1.1,23
CSc1nc(-c2ccccc2)nc2[nH]ccc(=O)c12,5,6%,1.1,i,1.1,13
Cc1c(C(=O)N2CC(C)OC(C)C2)oc2ccccc12 (configuration not stated),8,3%,1,i,1,0
CC1(C)C=C(c2ccc(O)cc2)CC(C)(C)N1,6,2%,1,i,1.1,0
O=C(NCc1ccccc1)N(Cc1cc2cc3c(cc2[nH]c1=O)OCCO3)CC1CCCO1 (configuration not stated),2,3%,1.1,·,3.7*,4
COc1ccc(-c2[nH]ncc2-c2cnn(-c3ccccc3)c2)c(O)c1,7,3%,1,i,1.1,0
Cc1nn(Cc2ccccc2)c(C)c1NC(=O)CSc1nc2sc3c(c2c(=O)n1C)CCC3,10,6%,1.1,i,1.1,7
CCCn1c(SCC(N)=O)nc2c(c1=O)C1(CCCC1)Cc1ccccc1-2,0,4%,1,i,1.1,11
CN(C(=O)C1CCCO1)c1nnc(-c2ccccn2)s1 (configuration not stated),1,1%,1.2,·,4.8*,0
SMILES,MK inhibit,NADH enzymes,A340 absorber,DPM-DC inhibit,Fluor 339 460,Spn PMK inh
CC(C)Cn1nc(NC(=O)C2CCCO2)c2cc3ccccc3nc21 (configuration not stated),7,6%,1.1,i,2.1*,2
COC(=O)C1=CN(C)C=C(C(=O)OC)C1c1ccc(O)c(OC)c1,6,8%,1,i,1.4,2
CN(C)CCNC(=O)c1coc(=O)c(Br)c1,9,10%,1.1,·,3.7*,10
Cc1nnc(SCC(=O)Nc2ncc(Cc3ccc(F)cc3)s2)n1N,32,34%,1.1,i,1.2,44*
COCCCNC(=O)c1ccc2nc3ccccc3c(=O)n2c1,0,11%,1.1,·,4.9*,21
COc1ccccc1NC(=O)CC1Nc2ccccc2NC1=O (configuration not stated),11,10%,1.1,i,1.4,6
COc1ccc(CN2CCN(C(=O)c3cccs3)CC2)cc1Br,49*,21%,1.1,i,1.1,13
CC(C)C(=O)Nc1c2c(nc3ccccc13)N(C)CC2,7,8%,1.1,·,2.2*,8
CCOC(=O)N1CCN(C(=O)c2ccc(N3C(=O)c4ccccc4C3=O)cc2)CC1,9,4%,1,i,1.1,1
Cc1cc(C)c(S(=O)(=O)Nc2ccc[nH]c2=O)c(C)c1,8,3%,1,i,1.1,0
CCOC(=O)c1sc2nc(N3CCCC3)c3c(c2c1N)CC(C)(C)OC3,6,2%,1,·,3*,1
CC(C)c1nc(NCC2CCCO2)c(C#N)c2c1COC(C)(C)C2 (configuration not stated),2,3%,0.99,+[fluoresces],2.4*,6
CCOC(=O)N1CCC(NC(=O)c2cccc3c2C(=O)N(CCOC)C3)CC1,10,5%,1,i,1.1,4
c1coc(CNc2nc(N3CCCCC3)nc3ccccc23)c1,13,13%,0.99,·,3.7*,13
CCC(C)(C)NC(=O)C(c1ccccc1F)N(Cc1ccco1)C(=O)c1csnn1 (configuration not stated),0,13%,1.1,i,1.1,38*
CC1(CC(=O)O)C(=O)N=C2C=CC=CN21 (configuration not stated),12,3%,1,·,2.1*,6
CCOC(=O)Nc1cc(=O)c2ccccc2o1,2,3%,1,i,1.6,0
CCOC(=O)C1CCN(C(=O)c2cc3cc4cc(OC)ccc4nc3o2)CC1,0,6%,1,·,5.1*,11
CCOc1ccccc1N(C(=O)CNC(=O)c1ccco1)C(C(=O)NC(C)(C)C)c1ccncc1 (configuration not stated),0,3%,1,i,1,9
COc1ccc(C(=O)Nc2ccc(N3CCN(c4ccc(OC)cc4)CC3)c(C#N)c2)cc1,7,11%,1,·,5.1*,14
COC(=O)c1ccc(CSc2nc3scc(-c4cccs4)c3c(=O)[nH]2)o1,0,5%,1.1,i,1.1,16
CCOCCCN1C(=O)CN(C2CCCCC2)C(=O)C1c1ccc(OC)c(OC)c1 (configuration not stated),0,8%,1,i,0.94,20
CCOc1ccc2nc(SCC(=O)N3CCCCCC3)c(C#N)cc2c1,6,4%,0.97,i,1.2,9
Cn1c(=N)c(S(=O)(=O)c2ccc(Cl)cc2)cc2c(=O)n3ccccc3nc21,7,6%,0.98,i,1.8,11
